These results are taken from PubChem BioAssay (Tox21).

A short description of test [1]: A CellTox Green Cytotoxicity Assay to monitor cytotoxicity in HepG2 cells - 8 hour (AID 1224890). Note: nearly all actives have a fitted effect of over 45% in size. In a few lines:
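First, HepG2 cells (600/well) mixed with reagent were plated; second, after 5 h at 37 C they received compounds via pintool; third, fluorescence was measured at 0 h through 40 h at 8 h intervals.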

Test [2] in a line: qHTS assay to identify small molecule antagonists of the estrogen receptor alpha (ER-alpha) signaling pathway using the BG1 cell line in the presence of 0.1 nM 17-beta-estradiol - cell viability counter screen (AID 1259241). Note: nearly all actives have a fitted effect of over 40% in size. In a few lines: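 VM7Luc4E2, 4,000 cells/well, phenol red-free medium + 10% charcoal-stripped FBS; 24 hr plating; cpd + 0.1 nM E2 final, 22 hr 37C/5% CO2; CellTiter-Fluor 30 min, fluorescence.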

Test [3] in a line: qHTS assay to identify small molecule antagonists of the androgen receptor (AR) signaling pathway using the MDA cell line in the presence of 0.5 nM R1881 - cell viability counter screen (AID 1259242). Note: nearly all actives have a fitted effect of over 45% in size. In a few lines:
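qHTS format. MDA-kb2 (MMTV-luc, AR/GR responsive) + cpd + 0.5 nM R1881 final, 16 hr 37C/0% CO2 → CellTiter-Fluor 30 min → fluorescence intensity.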
(In general: qHTS replaces the single test concentration by a dilution series.)

Test [4] in a line: qHTS assay to identify small molecule HDAC inhibitors (AID 1259364). Note: potency is the fitted concentration of half-maximal effect.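 Note: wild-type HCT-116 cells with endogenous class I/II HDAC activity; nearly all actives have a fitted effect of over 45% in size.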 In a few lines: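 Quantitative high-throughput format: overnight-seeded HCT-116 cells got compounds for 2 hr at 37C; HDAC-Glo I/II reagent added, 30 min RT, luminescence measured.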
Test [5] is described as follows: qHTS assay to identify small molecule HDAC inhibitors - cell viability counter screen (AID 1259365). Note: series mostly up to about 92 µM; nearly all actives have a fitted effect of over 50% in size. In a few lines: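 Luminescence from CellTiter-Glo, developed 30min at room temperature, reports viability of wild-type HCT-116 cells treated 2hr with compounds at 37 C and 5% CO2 after overnight plating.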
The nature of test [6]: qHTS assay to identify small molecule agonists of the sonic hedgehog signaling (Shh) pathway - cell viability counter screen (AID 1259366). Note: nearly all actives have a fitted effect of over 50% in size. In a few lines:
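Cytotoxicity counter screen run in the same wells as the Shh reporter assay. NIH/3T3 cells carrying a Gli1 response element–driven luciferase were treated with DMSO-dissolved compounds for 24hr, and live-cell protease activity was measured with CellTiter-Fluor.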

A short description of test [7]: qHTS assay to identify small molecule antagonists of the sonic hedgehog signaling (Shh) pathway (AID 1259369; calls by dose curve; note: nearly all actives have a fitted effect of over 45% in size). In a few lines:
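Stable Gli1-Luc reporter NIH/3T3 clone; quantitative HTS in stimulated mode with conditioned medium. Luminescence measured after 24hr compound treatment at 37 C.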

Test [8] can be described thus: qHTS assay to identify small molecule agonists of the androgen receptor (AR) signaling pathway in the presence of an antagonist - cell viability counter screen (AID 1259379).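 Note: MDA-kb2 human breast cancer cells carrying an MMTV luciferase reporter; series mostly up to about 92 µM; nearly all actives have a fitted effect of over 25% in size.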 In a few lines:
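Nilutamide-containing (3.0uM final) MDA-kb2 cultures, 3,000 cells/well, were treated with compounds across 15 concentrations. After 16 hr at 37C with no CO2, cell viability was determined by CellTiter-Fluor fluorescence in the luciferase assay wells.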

Test [9] can be described thus: qHTS assay to identify small molecule agonists of the estrogen receptor beta (ER-beta) signaling pathway - cell viability counter screen (AID 1259380). Note: nearly all actives have a fitted effect of over 30% in size. Note: potency is the fitted concentration of half-maximal effect. In a few lines: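 Steps: plate ER-beta-UAS-bla HEK293T cells, rest 6 hr; add compounds in DMSO; incubate 16 hr at 37C, 5% CO2; add FRET substrate 2 hr; add CellTiter-Glo, wait 30 min at room temperature; read luminescence.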

Test [10] is described as follows: qHTS assay to identify small molecule antagonists of the estrogen receptor beta (ER-beta) signaling pathway - cell viability counter screen (AID 1259382).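 Note: HEK293T cells carrying ER-beta-UAS-bla reporter stimulated with estradiol; series mostly up to about 92 µM; nearly all actives have a fitted effect of over 55% in size.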 In a few lines:
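Viability is scored by CellTiter-Glo luminescence (30 min, room temperature) in ER-beta-UAS-bla HEK293T wells already read for reporter fluorescence. Compound exposure lasts 16 hr at 37C alongside 1nM 17-beta-estradiol in charcoal-stripped serum medium.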

Test [11] addresses Estrogen receptor (Homo sapiens) (UniProt P03372). Nature of the test: qHTS assay to identify small molecule agonists of the estrogen receptor alpha (ER-alpha) signaling pathway in the presence of an antagonist (AID 1259383; calls by dose curve; note: nearly all actives have a fitted effect of over 15% in size; note: potency is the fitted concentration of half-maximal effect; for activation: top concentration of the series differs between compounds). In a few lines: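 Readout was ERE-driven luciferase luminescence in VM7Luc4E2 cells, which express full-length ER-alpha endogenously. Compounds were tested at 15 concentrations for 22hr alongside 10.0nM ICI-182,780 (final concentration).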

A short description of test [12]: qHTS assay to identify small molecule agonists or antagonists of the thyroid stimulating hormone receptor (TSHR) signaling pathway - wild type cell line counter screen (AID 1259384; calls by dose curve). In a few lines: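 Counter screen in untransfected Hek293: compounds (15-point titration, triplicate) plus phosphodiesterase inhibitor Ro20-1724 added after 18 h plating; 30 min RT. Intracellular cAMP via competitive d2/cryptate immunoassay, 1 h incubation.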

Test [13] can be described thus: qHTS assay to identify small molecule antagonists of the sonic hedgehog signaling (Shh) pathway - cell viability counter screen (AID 1259367). Note: nearly all actives have a fitted effect of over 55% in size. In a few lines: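 Viability was read by CellTiter-Fluor fluorescence in the same wells, reagent added 23 hr into compound treatment and incubated 1 hr at 37C. The 3T3 Gli1-Luc reporter cells (2,000/well) received conditioned medium after compound and ran 24 hr.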

The target in test [14] is Estrogen receptor beta (Homo sapiens) (UniProt Q92731). Kind of test: qHTS assay to identify small molecule agonists of the estrogen receptor beta (ER-beta) signaling pathway (AID 1259377; active = well fitted activation curve with a large enough effect in the signal ratio in the repeat runs, not every such curve was filed as active; the % refers to the signal ratio). In a few lines: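 HEK293T ER-beta-UAS-bla; 2% charcoal-stripped FBS; cells pre-incubated 6 hr, compound 16 hr, 37C/5% CO2; LiveBLAzer B/G FRET substrate 2 h RT; fluorescence intensity read.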

In test [15] the target is Androgen receptor (Homo sapiens) (UniProt P10275). Nature of the test: qHTS assay to identify small molecule antagonists of the androgen receptor (AR) signaling pathway using the MDA cell line in the presence of 0.5 nM R1881 (AID 1259243). Note: nearly all actives have a fitted effect of over 50% in size. In a few lines:
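Antagonist mode quantitative HTS in MDA-kb2 MMTV-luciferase cells, agonist R1881 at 0.5 nM final, 16 hr exposure at 37C and 0% CO2, luminescent detection.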

Test [16] in a line: qHTS assay to identify small molecule agonists of the sonic hedgehog signaling (Shh) pathway (AID 1259368; calls by dose curve;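 note: NIH/3T3-derived 3T3Gli1-Luc cells carrying a stable Gli1-driven firefly luciferase reporter; series mostly up to about 92 µM; nearly all actives have a fitted effect of over 15% in size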). In a few lines: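 Quantitative high-throughput format using a Gli1-driven firefly luciferase reporter line derived from NIH/3T3 cells. After a 24 hr compound treatment at 37 C and 5% CO2, luminescence reported Gli1 response element activity.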
The target in test [17] is Androgen receptor (Homo sapiens) (UniProt P10275). Nature of the test: qHTS assay to identify small molecule agonists of the androgen receptor (AR) signaling pathway in the presence of an antagonist (AID 1259381; calls by dose curve; note: nearly all actives have a fitted effect of over 15% in size). In a few lines: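 Reporter-gene luminescence from MDA-kb2 cells exposed 16hr at 37C (0% CO2) to 15-point compound titrations with 3.0uM final nilutamide as AR antagonist.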

The target of test [18] is Estrogen receptor (Homo sapiens) (UniProt P03372). Nature of the test: qHTS assay to identify small molecule antagonists of the estrogen receptor alpha (ER-alpha) signaling pathway using the BG1 cell line in the presence of 0.1 nM 17-beta-estradiol (AID 1259244). Note: nearly all actives have a fitted effect of over 50% in size. In a few lines: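 Reporter is a stably transfected luciferase under four estrogen responsive elements in VM7Luc4E2 cells expressing native full-length ER-alpha; inhibition of 0.1 nM (final) 17beta-estradiol-driven signal over 22 h is read by luminescence.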

Test [19] can be described thus: qHTS assay to identify small molecule phospholipidosis (PLD) inducers (AID 1259344; active = well fitted curve in the direction sought with a large enough effect; an effect the other way counts as inactive or inconclusive). In a few lines: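 Phospholipid accumulation was scored by imaging: fixed, Hoechst-counterstained HepG2 cells stained with LipidTOX Red after 24 h compound exposure at 37 C. Read-outs were pit count and pit intensity per well or per cell, with amiodarone and DMSO controls.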
Test [20] concerns the target Estrogen receptor beta (Homo sapiens) (UniProt Q92731). Kind of test: qHTS assay to identify small molecule antagonists of the estrogen receptor beta (ER-beta) signaling pathway (AID 1259378; active = well fitted inhibition curve with a large enough effect in the signal ratio in the repeat runs, not every such curve was filed as active; the % refers to the signal ratio). In a few lines: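 Antagonist mode: compounds added to beta-lactamase reporter HEK293T ER-beta-UAS cells stimulated with E2 (1nM final), 16 hr at 37C. LiveBLAzer B/G FRET substrate, 2 hours room temperature, fluorescence read-out.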

Unmarked numbers belong to inactive results. Results filed as inconclusive are left out. Activity calls are given as the source filed them. Unless noted, calls come from the whole dose curve; as a rule, active = well fitted curve in the direction sought with a large enough effect in the repeat runs; inconclusive = weak or mixed curves; inactive = no such curve, though single readings can be large; an effect the other way counts as inactive or inconclusive.

Androgen receptor (Homo sapiens), sequence (P10275 whole entry, looked up): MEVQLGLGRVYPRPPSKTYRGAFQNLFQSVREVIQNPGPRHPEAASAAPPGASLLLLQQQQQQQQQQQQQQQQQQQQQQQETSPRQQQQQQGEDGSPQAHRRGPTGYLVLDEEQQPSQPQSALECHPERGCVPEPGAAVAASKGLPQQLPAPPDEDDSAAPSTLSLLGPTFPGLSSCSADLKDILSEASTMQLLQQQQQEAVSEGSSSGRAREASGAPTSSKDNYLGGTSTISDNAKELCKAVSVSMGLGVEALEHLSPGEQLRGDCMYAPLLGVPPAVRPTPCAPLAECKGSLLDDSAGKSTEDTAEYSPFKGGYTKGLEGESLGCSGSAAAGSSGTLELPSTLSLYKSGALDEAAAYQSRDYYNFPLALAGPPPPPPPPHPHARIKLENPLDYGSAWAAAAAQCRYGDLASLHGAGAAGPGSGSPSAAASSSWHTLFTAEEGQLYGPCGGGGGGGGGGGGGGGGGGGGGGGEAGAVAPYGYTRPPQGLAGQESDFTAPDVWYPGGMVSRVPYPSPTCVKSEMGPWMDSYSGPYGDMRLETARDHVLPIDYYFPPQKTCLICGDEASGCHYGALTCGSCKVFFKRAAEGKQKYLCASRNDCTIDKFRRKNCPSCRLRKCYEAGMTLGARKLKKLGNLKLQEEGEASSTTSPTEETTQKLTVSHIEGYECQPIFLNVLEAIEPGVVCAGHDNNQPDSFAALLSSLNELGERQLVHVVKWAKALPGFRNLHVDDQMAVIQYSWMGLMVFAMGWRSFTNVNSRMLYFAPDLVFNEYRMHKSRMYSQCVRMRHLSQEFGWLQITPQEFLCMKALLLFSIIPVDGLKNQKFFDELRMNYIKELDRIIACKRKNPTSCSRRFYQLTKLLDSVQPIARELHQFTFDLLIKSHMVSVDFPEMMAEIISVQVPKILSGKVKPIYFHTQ
Estrogen receptor beta (Homo sapiens), sequence (Q92731 whole entry, looked up): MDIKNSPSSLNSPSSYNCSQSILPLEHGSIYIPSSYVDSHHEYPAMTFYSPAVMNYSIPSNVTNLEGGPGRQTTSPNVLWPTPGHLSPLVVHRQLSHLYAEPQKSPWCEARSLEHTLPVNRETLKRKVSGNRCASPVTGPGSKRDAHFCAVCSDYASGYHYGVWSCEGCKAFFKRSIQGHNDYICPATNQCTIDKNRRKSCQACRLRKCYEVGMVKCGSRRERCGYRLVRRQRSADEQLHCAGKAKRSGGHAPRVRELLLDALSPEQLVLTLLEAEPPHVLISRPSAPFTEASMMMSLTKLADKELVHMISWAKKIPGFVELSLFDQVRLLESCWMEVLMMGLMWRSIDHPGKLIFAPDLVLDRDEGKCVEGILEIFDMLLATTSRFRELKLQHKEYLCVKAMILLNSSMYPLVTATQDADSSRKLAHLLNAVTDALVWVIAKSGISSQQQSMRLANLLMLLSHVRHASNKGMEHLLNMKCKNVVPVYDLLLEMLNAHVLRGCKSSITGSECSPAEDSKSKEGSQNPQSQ
Estrogen receptor (Homo sapiens), sequence (P03372 whole entry, looked up): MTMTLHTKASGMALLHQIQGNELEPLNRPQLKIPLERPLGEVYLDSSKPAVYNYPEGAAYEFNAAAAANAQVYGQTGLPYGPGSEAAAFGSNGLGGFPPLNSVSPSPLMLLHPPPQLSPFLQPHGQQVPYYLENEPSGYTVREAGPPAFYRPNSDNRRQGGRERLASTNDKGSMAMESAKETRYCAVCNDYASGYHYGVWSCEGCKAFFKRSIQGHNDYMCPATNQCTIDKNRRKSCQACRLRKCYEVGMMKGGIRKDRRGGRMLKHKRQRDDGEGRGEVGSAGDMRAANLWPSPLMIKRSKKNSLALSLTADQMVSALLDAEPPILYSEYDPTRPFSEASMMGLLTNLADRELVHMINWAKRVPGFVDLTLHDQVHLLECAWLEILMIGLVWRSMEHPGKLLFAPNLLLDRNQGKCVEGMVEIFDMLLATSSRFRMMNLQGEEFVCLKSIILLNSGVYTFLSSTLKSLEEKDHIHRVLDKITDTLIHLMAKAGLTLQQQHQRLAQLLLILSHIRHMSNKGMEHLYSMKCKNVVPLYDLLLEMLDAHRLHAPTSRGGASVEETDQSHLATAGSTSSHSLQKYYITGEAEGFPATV

For the molecule `CCCOCCC`, the Potency entry in [1], in test [2], in test [4], in test [6], in test [7] and in test [8] was “inactive” each time. The Potency result in [9] and in [11] was “inactive” in each case. Besides, the result in test [3], in test [5], in test [10] and in test [12] was inactive.
With `Cc1nc(N)nc(N)c1-c1ccc(Cl)c(Cl)c1`, the Potency entry in test [1], in test [2], in [4], in test [6], in test [13] and in test [8] was “inactive” each time. Further, the Potency entry in test [11] was “inactive”. Besides, the result in [3], in test [5] and in [14] was inactive. The Potency in test [9] is 2.66 µM (active).
`Cc1cc2nc(N)sc2cc1C`: the Potency entry in test [1], in [2], in test [15], in test [6], in test [13] and in [16] was “inactive” throughout. For the same molecule, the Potency entry in test [7], in [8] and in test [17] was “inactive” throughout. In addition, the Potency is 0.276 µM (active) in test [4] and 30.9 µM (active) in [9]. The molecule was classed as inactive in test [5] and in [12].
As for `N#Cc1ccc(C(c2ccc(C#N)cc2)n2cncn2)cc1`, the Potency result in test [1], in test [2], in test [18], in test [4], in [6] and in test [13] was “inactive” each time. Further, the Potency entry in [16], in [7], in [20], in test [8], in [9] and in test [17] was “inactive” in each case. In addition, the Potency result in test [11] was “inactive”. The molecule was classed as inactive in test [19], in test [5], in test [14] and in test [12].
As to `CC1(C)C(=O)N(Cl)C(=O)N1Br`, the Potency entry in test [1], in test [2], in test [4], in [6], in test [13] and in test [16] was “inactive” each time. The Potency entry in test [7], in [8] and in test [9] was “inactive” in each case. Also, the outcome in test [3], in test [5] and in test [10] was inactive.
Take `CCCc1c2oc(C(=O)O)cc(=O)c2cc2c(=O)cc(C(=O)O)n(CC)c12`: the Potency result in [1], in test [2], in test [4], in [6], in test [13] and in test [16] was “inactive” throughout. Besides, the Potency result in [7], in test [8], in test [9] and in test [11] was “inactive” throughout. Besides, the outcome in test [3], in test [5], in test [10] and in test [12] was inactive.
For `O=C1Nc2ccc([N+](=O)[O-])cc2C1=O`, the Potency result in [1], in test [2], in test [4], in [6], in [16] and in [7] was “inactive” each time. For the same molecule, in [20], the Potency result is “inactive”. The outcome in test [3], in test [5], in [14], in test [10] and in test [12] was inactive.
With `O=C(CC(=O)C(F)(F)F)c1ccccc1`, the Potency entry in test [1], in test [2], in test [4], in [6], in test [13] and in test [7] was “inactive” throughout. The Potency result in [8] was “inactive”. For the same molecule, the outcome in [3], in test [5], in test [14], in test [10] and in [12] was inactive. Further, in test [11], the Potency was 9.83 µM (active).
Consider `O=C(CCCl)NCc1ccccc1`, for which the Potency entry in test [1], in test [2], in test [18], in [4], in test [6] and in test [13] was “inactive” throughout. Moreover, the Potency entry in test [16], in test [7], in test [20], in [8], in test [9] and in test [11] was “inactive” in each case. The call in test [5], in [14], in test [10] and in [12] was inactive.
For the molecule `c1ccc(CN(CC2=NCCN2)c2ccccc2)cc1`, the Potency entry in [1], in [2], in test [18], in [4], in test [6] and in test [13] was “inactive” throughout. In addition, the Potency entry in test [16], in test [7], in [20], in test [8], in test [9] and in [11] was “inactive” in each case. Also, the call in test [19], in test [5], in test [14], in test [10] and in test [12] was inactive.
Regarding `Cc1c[nH]c(=S)[nH]c1=O`, the Potency result in test [1], in [2], in test [4], in [6], in [13] and in test [7] was “inactive” in each case. Moreover, the Potency result in test [20], in test [8] and in test [11] was “inactive” in each case. Besides, the outcome in [3], in test [5], in test [14] and in test [10] was inactive.
Regarding `COc1ccccc1N1CCN(CCCNc2cc(=O)n(C)c(=O)n2C)CC1`, the Potency entry in test [1], in test [2], in test [18], in test [4], in test [6] and in test [16] was “inactive” throughout. For the same molecule, the Potency entry in [7], in test [20], in test [8], in test [9] and in [11] was “inactive” in each case. Further, the molecule was called inactive in test [19], in test [5], in [14] and in test [12].
